Test results as given in PubChem BioAssay.
Active and inactive are the calls of the source.

How the values were obtained:
Albumin (Bos taurus) = Albumin (Bos taurus) (UniProt P02769); test: compounds binding labelled BSA control protein – biochemical, small-molecule microarray, Alexa647 label, 635/667 nm fluorescence, artefact control for SMM control protein annotation, profiling panel (AID 1118); settings: BSA-A647 binding, fluorescence 635 nm, higher = more signal;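 note: score merges 667 nm emission intensity and signal-to-noise per printed compound spot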
[1] = probe aXIP binding to arrayed compounds – biochemical, NeuroSMM set, 635/667 nm fluorescence, primary screen (AID 1119); settings: small-molecule microarray, higher = more signal, called active from +8 up or from −8 down;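 note: probe is the protein aXip251-270 applied at 1 µg/mL to compound-printed slides; binding of probe to printed compounds measured as 667 nm fluorescence plus signal to noise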
[2] = probe aNOTCH3 binding on compound microarray – biochemical, small-molecule microarray, 635/667 nm fluorescence, primary screen (AID 1120); settings: higher = more signal;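 note: probe is a biotin-tagged antibody raised against NOTCH3 rather than NOTCH3 protein; score merges spot fluorescence near 667 nm with spot signal to noise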
[3] = probe aNOTCH2 binding on compound microarray – biochemical, small-molecule microarray, 635/667 nm fluorescence, primary screen (AID 1121); settings: higher = more signal;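 note: score merges feature fluorescence read at 667 nm with its signal to noise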
[4] = molecular target: Carbonic anhydrase 2 (Homo sapiens) (UniProt P00918); test: compounds binding carbonic anhydrase 2 – biochemical, small-molecule microarray, Alexa647-labelled CAII, profiling panel (AID 1122); settings: CAII-A647 binding fluorescence, higher = more signal
[5] = COS7 lysate on small-molecule microarray, probe aHis, 635 nm (AID 1123); settings: COS7 cell lysate, fluorescence, higher = more signal;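 note: z-score combines 667nm fluorescence intensity with signal-to-noise per printed compound spot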
[6] = probe aLAP1 signal on lysate-treated microarray – cell lysate, small-molecule microarray, COS7 lysate, primary screen (AID 1124); settings: probe aLAP1, fluorescence, higher = more signal;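 note: lysate comes from COS7 cells expressing LAP1 and is applied at 0.3 µg/mL; score merges spot fluorescence near 667 nm with signal-to-noise over triplicate slides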
Sam68 (KHDRBS1) = test: compounds binding KHDRBS1 protein – biochemical, small-molecule microarray, 635 nm fluorescence, primary screen (AID 1125); settings: higher = more signal;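 note: score merges 667 nm channel intensity with signal to noise over triplicate slides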
[7] = system: Chordin-like protein 2 (CHRDL2); test: compounds binding chordin-like 2 – biochemical, small-molecule microarray, 635 nm fluorescence, primary screen (AID 1126); settings: fluorescence 635 nm, higher = more signal;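 note: printed compound slides probed with Chrdl2 protein at 4 µg/mL for 1 h at 4 C; score merges 667 nm emission intensity with signal to noise over three replicate slides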
[8] = molecular target: Concanavalin-A (Canavalia ensiformis) (UniProt P02866); test: compounds binding concanavalin A lectin – biochemical, small-molecule microarray, Alexa647 label, 635 nm, artefact control for SMM control protein annotation, primary screen (AID 1127); settings: ConA-A647 binding fluorescence, higher = more signal;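 note: z combines 667 nm emission intensity with signal-to-noise across three replicate slides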
[9] = compounds binding Alexa647 anti-His antibody – biochemical, small-molecule microarray, 635 nm fluorescence, artefact control for SMM control protein annotation, primary screen (AID 1128); settings: higher = more signal;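 note: score merges feature fluorescence with signal-to-noise for each printed compound spot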
[10] = system: Human papillomavirus type 1a E7 protein (residues 1-88); test: HPV1a E7 small-molecule binders, primary screen, biochemical, small-molecule microarray, residues 1-88, 635 nm (AID 1129); settings: small-molecule microarray binding, fluorescence 635 nm; higher = more signal
[11] = molecular target: Focal adhesion kinase 1 (Homo sapiens) (UniProt Q05397); test: PTK2 protein binding on printed compound slides – biochemical, small-molecule microarray, 635/667 nm fluorescence, BSA, DTT, primary screen (AID 1130); settings: 635 nm fluorescence, higher = more signal;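 note: composite of spot emission at 667 nm and signal to noise over triplicate slides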
[12] = system: Fibrinogen (Alexa647-labelled); test: Alexa647-fibrinogen binding to printed small molecules – biochemical, small-molecule microarray, 635/667 nm fluorescence, artefact control for SMM control-protein annotation, profiling panel (AID 1131); settings: fibrinogen-A647 binding fluorescence, higher = more signal;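 note: z-score merges 667 nm fluorescence with per-spot signal-to-noise over triplicate slides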
[13] = molecular target: Follistatin (Homo sapiens) (UniProt P19883); test: FST protein binding to printed compounds – biochemical, small-molecule microarray, 635/667 nm fluorescence, primary screen (AID 1132); settings: 635 nm fluorescence, higher = more signal
[14] = molecular target: Fibroblast growth factor 2 (Homo sapiens) (UniProt P09038); test: basic fibroblast growth factor binding to printed compounds – biochemical, small-molecule microarray, 635/667 nm fluorescence, primary screen (AID 1133); settings: FGF2, fluorescence 635/667, higher = more signal
[15] = JC-1 mitochondrial potential readout, lung cancer cells – cell-based, A549, JC-1 fluorescence, basal, 24 h, 100 nL, profiling panel (AID 1138); settings: higher = more signal;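 note: A549 lung adenocarcinoma cells under basal conditions with no added stimulus; test concentration not given here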
Lefty1 = Lefty1 protein binding to printed compounds – biochemical, small-molecule microarray, 635/667 nm fluorescence, primary screen (AID 1139); settings: fluorescence 635/667, higher = more signal
[16] = system: wheat germ agglutinin (Triticum aestivum), Alexa647-labelled; test: Alexa647-WGA lectin binding to printed small molecules – biochemical, small-molecule microarray, 635/667 nm fluorescence, artefact control for SMM control-protein annotation, profiling panel (AID 1140); settings: WGA-A647 binding, 635 nm fluorescence, higher = more signal;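 note: score merges 667 nm feature emission with signal to noise over triplicate slides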
[17] = molecular target: Luciferin 4-monooxygenase (Photinus pyralis) (UniProt P08659); test: inhibition of purified Photinus pyralis luciferase – biochemical, luminescence, purified enzyme, 2006 set, primary screen (AID 1141); settings: purified firefly luciferase, SteadyGlo luminescence, 30 min; higher = more signal, called active from +8 up or from −8 down;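 note: cell-free assay with purified firefly luciferase at 100 ng per well in PBS; test concentration not given here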
Luciferin 4-monooxygenase (Photinus pyralis), sequence (P08659 whole entry, looked up): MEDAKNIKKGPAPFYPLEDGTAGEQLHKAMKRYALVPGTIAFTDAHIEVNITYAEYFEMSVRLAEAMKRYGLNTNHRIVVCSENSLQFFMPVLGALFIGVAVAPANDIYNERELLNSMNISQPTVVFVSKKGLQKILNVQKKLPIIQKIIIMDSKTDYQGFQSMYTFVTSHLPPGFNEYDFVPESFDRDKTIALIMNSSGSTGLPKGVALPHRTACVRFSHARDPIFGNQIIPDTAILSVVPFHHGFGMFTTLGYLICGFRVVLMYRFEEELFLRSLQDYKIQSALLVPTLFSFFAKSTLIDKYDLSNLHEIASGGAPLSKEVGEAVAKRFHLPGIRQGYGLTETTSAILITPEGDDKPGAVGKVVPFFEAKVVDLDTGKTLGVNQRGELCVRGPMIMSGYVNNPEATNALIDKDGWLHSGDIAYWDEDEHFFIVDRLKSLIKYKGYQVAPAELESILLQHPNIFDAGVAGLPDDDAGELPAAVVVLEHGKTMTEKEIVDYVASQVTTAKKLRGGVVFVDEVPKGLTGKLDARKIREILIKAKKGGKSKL

Fibroblast growth factor 2 (Homo sapiens), sequence (P09038 whole entry, looked up): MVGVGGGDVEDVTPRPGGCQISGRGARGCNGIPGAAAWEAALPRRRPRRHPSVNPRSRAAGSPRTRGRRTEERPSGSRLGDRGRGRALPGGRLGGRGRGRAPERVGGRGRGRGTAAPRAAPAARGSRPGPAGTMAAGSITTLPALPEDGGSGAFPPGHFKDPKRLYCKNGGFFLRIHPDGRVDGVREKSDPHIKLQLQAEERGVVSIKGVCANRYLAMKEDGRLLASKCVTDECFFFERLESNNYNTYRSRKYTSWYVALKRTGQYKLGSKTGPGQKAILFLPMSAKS
Focal adhesion kinase 1 (Homo sapiens), sequence (Q05397 whole entry, looked up): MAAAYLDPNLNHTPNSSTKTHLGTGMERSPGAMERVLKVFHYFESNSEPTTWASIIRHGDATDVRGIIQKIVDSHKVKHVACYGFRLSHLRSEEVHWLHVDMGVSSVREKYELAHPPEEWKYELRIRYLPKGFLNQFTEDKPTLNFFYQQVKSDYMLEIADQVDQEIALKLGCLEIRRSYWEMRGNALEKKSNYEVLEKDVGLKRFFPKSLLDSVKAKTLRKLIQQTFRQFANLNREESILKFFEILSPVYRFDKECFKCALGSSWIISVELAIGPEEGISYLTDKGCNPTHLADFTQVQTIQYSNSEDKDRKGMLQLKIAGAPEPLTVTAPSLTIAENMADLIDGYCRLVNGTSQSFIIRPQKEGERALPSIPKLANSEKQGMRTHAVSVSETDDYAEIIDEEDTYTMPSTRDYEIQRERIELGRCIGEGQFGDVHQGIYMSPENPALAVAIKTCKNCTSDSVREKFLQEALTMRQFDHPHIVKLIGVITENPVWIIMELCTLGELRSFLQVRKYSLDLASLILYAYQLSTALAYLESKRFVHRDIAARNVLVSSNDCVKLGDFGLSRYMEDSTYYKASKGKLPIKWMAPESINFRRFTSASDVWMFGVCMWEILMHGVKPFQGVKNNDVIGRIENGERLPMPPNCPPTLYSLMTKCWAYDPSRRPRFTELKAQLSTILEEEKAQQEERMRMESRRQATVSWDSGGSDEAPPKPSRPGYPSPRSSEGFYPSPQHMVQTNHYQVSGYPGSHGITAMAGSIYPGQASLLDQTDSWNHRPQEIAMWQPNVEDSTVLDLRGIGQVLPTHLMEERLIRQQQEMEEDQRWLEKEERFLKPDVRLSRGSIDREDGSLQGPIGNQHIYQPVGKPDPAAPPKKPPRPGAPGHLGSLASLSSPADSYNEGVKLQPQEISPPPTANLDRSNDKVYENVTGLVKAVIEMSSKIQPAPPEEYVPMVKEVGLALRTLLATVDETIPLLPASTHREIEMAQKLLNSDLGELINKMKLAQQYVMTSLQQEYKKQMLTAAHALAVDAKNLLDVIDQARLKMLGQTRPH
Albumin (Bos taurus), sequence (P02769 whole entry, looked up): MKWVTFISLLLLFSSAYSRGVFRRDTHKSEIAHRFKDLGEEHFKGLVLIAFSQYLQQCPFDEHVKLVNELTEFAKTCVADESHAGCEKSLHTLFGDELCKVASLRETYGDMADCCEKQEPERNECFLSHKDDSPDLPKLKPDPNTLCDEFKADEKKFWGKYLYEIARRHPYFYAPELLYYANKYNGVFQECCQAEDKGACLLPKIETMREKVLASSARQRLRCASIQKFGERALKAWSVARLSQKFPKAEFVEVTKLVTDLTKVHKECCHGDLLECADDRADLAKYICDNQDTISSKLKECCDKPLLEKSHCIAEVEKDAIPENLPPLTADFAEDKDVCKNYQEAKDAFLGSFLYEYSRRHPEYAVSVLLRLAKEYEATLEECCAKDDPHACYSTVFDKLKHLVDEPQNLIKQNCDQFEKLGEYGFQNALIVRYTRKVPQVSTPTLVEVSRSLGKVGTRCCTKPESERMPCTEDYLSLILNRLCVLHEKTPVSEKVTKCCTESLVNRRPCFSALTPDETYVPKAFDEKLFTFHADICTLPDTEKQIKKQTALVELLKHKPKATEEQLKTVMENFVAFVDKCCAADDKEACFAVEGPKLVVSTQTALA
Concanavalin-A (Canavalia ensiformis), sequence (P02866 whole entry, looked up): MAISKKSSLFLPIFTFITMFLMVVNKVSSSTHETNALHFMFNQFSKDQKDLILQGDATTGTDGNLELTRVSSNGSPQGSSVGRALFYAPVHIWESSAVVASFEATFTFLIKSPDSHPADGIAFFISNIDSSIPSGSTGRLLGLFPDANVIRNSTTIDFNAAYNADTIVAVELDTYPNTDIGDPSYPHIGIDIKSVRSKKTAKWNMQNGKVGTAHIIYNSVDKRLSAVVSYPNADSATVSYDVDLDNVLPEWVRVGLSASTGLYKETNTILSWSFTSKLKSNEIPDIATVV
Follistatin (Homo sapiens), sequence (P19883 whole entry, looked up): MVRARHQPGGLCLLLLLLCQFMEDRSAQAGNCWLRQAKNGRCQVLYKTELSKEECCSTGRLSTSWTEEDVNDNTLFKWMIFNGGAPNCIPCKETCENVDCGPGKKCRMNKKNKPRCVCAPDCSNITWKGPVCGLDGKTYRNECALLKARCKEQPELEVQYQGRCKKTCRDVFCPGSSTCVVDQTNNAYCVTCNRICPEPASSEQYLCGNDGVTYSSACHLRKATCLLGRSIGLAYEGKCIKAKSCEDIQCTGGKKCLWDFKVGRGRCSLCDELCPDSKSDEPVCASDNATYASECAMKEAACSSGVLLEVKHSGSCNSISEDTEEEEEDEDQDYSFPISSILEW

Compound | composite z-score (Albumin (Bos taurus)) | composite Z-score [1] | composite z-score [2] | composite z-score [3] | composite z-score [4] | composite z-score [5] | composite z-score [6] | composite z-score (Sam68 (KHDRBS1)) | composite z-score [7] | composite z-score [8] | composite z-score [9] | composite z-score [10] | composite z-score [11] | composite z-score [12] | composite z-score [13] | composite z-score [14] | z-score [15] | composite z-score (Lefty1) | composite z-score [16] | z-score [17]
CON=C(C)CCN1CCCc2nc(C)c(C)cc21 | -0.353 | 0.599 (inactive) | 0.0496 | -0.0769 | 0.438 | 1.42 | 0.234 | 1.1 | 0.637 | 0.374 | 1.15 | 0.476 | -0.0211 | 0.613 | 0.632 | 0.653 | 1.45 | 1.05 | 0.201 | 0.267 (inactive)
CO[C@H]1COC(=O)[C@H](C)COC(=O)[C@H](C)NC(=O)CC=C[C@H]1C | -0.642 | 1.19 (inactive) | -0.131 | -0.0051 | 0.0006 | -0.429 | 0.352 | 1.04 | 1.44 | -0.581 | 0.0849 | -0.375 | -0.315 | -1.01 | 1.41 | 1.43 | 0.763 | 1.36 | -0.729 | -0.403 (inactive)
O=C1CCCC=C1C(O)COCc1ccccc1 (stereo not given) | 0.411 | 0.16 (inactive) | -0.154 | -0.157 | -0.213 | 0.428 | 0.08 | -1.01 | -0.137 | 0.999 | 0.195 | -1.33 | 0.0944 | 0.772 | 0.124 | 0.236 | -0.68 | 0.295 | -0.0439 | 0.345 (inactive)
O=C1[C@H]2[C@H]3[C@H](O)[C@H](O)CC(=NO[C@@H]4O[C@H](CO)[C@@H](O)[C@H](O)[C@H]4O)[C@@H]3CC[C@H]2C(=O)N1c1cccc(Oc2ccccc2)c1 | 0.29 | -0.65 (inactive) | -0.0391 | -0.104 | -0.0428 | 0.109 | 0.106 | 0.324 | 0.775 | 0.588 | 0.13 | 0.542 | 0.0405 | 0.578 | 0.858 | 0.948 | -0.728 | 0.879 | 0.335 | 0.825 (inactive)
COC(=O)[C@H](C)NC(=O)CCC1CC(OC(=O)NCCc2ccc(F)cc2)CC2(CCCC(COC(=O)NCC3CCCCC3)O2)O1 (stereo not given in full) | 0.0505 | 0.697 (inactive) | -0.0362 | -0.106 | 0.427 | 1.52 | 0.191 | 1.3 | 0.507 | 0.971 | 0.608 | 1.19 | 0.178 | 0.86 | 0.639 | 0.572 | -1.03 | 0.744 | 0.804 | 0.765 (inactive)
CCN1C(=O)[C@H]2[C@H]3[C@H](O)[C@H](O)CC(=NOC[C@@H](O)COCc4ccco4)[C@H]3CC[C@H]2C1=O | 0.532 | 0.525 (inactive) | -0.18 | -0.16 | 0.093 | -0.303 | 0.0965 | 0.971 | 1.5 | -1.26 | -1.13 | -0.516 | 0.0699 | -0.554 | 1.39 | 1.66 | 0.0801 | 1.55 | -0.976 | -0.941 (inactive)
CCCNC(=O)OC[C@H]1O[C@H](CCON=C[C@@H](C)[C@H](OCc2ccccc2)C(C)C)C=C[C@@H]1Oc1ccc(OC)cc1 | -0.655 | -0.288 (inactive) | -0.0308 | -0.149 | -0.473 | 0.775 | -0.394 | -1.04 | 0.379 | -0.501 | 3.25 | -0.603 | -0.072 | -0.101 | -0.134 | -0.0238 | 1.63 | 0.401 | -0.199 | -1.46 (inactive)
O=C(NCCC[N+]1=CC=NC1c1ccccc1)N1CCCc2nc(-c3ccc(Br)cc3)ccc21 (stereo not given) | 0.452 | 0.762 (inactive) | -0.222 | -0.119 | -0.0214 | -0.382 | -0.264 | 0.152 | 0.421 | 0.605 | 0.862 | -0.493 | 0.183 | 0.692 | 0.733 | 0.208 | 1.76 | 0.27 | -0.471 | 0.395 (inactive)
COc1ccc2c(c1)O[C@@H](c1cccc(C(F)(F)F)c1)[C@H](O)C2=O | 0.442 | 0.115 (inactive) | -0.152 | -0.0761 | 0.0122 | -0.0749 | 0.0318 | 0.642 | 0.647 | 0.494 | 0.0408 | 0.584 | 0.0103 | 0.289 | 0.282 | 0.656 | 0.903 | 0.309 | 0.408 | 0.335 (inactive)
C[C@@H](c1ccccc1)N1C(=O)[C@H]2[C@H]3[C@H](O)[C@H](O)CC(=NOC[C@@H](O)COCc4ccco4)[C@H]3CC[C@H]2C1=O | -0.0559 | -0.0004 (inactive) | 0.106 | -0.189 | -0.578 | -0.795 | 0.565 | -0.382 | 1.51 | -0.832 | 0.0749 | -1.09 | -0.546 | 0.658 | 1.1 | 1.36 | -0.882 | 1.05 | 0.0723 | 0.997 (inactive)
Cc1cc2c(nc1C)CCCCN2CC(O)CN1CCCc2nc(-c3ccc(Br)cc3)ccc21 (stereo not given) | 0.466 | -0.211 (inactive) | 0.298 | 0.0067 | 0.493 | 0.417 | 0.293 | 0.754 | 0.613 | 0.783 | 0.819 | 0.582 | 0.171 | -0.564 | 1.06 | 0.709 | 1.59 | 0.998 | 0.765 | -0.802 (inactive)
